An excerpt weighted towards active compounds, which were near 1.8% of everything screened.
Mcl1-Bid inh – Mcl-1/Bid interaction inhibition; hit rate 0.97% among 220,000; AID 1021; inhibition, % at 21.7 µM; TR-FRET Mcl-1/Bid-Dy647 peptide binding, 1536-well;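 active = compounds that cut the binding signal by more than half at the single screening dose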;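 note: His-tagged Mcl-1 with europium anti-His antibody binding Bid BH3 peptide; 0% = Mcl-1 plus peptide wells and 100% = peptide-only wells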
Target sequence (Q07820 whole entry, looked up): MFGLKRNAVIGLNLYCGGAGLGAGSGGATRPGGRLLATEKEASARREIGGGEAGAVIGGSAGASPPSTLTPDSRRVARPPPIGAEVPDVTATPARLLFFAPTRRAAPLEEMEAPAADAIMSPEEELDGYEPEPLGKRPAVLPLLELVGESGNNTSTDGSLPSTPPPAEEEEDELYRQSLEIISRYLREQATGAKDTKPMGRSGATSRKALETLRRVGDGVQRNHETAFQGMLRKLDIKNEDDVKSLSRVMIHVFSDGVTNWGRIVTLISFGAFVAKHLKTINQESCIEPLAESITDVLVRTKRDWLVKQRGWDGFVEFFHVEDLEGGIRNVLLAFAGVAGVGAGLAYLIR
Mcl1 Noxa PPI – Mcl-1/Noxa interaction inhibition; Q07820; AID 1022; TR-FRET Mcl-1/Noxa peptide binding, 2 h; inhibition, % at 21.7 µM; hit rate 1.5% among 220,000;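 active = compounds that cut the protein-peptide binding signal by more than 50% relative to plate controls in a single-dose test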;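 note: His-tagged Mcl-1 with rhodamine Noxa BH3 peptide and terbium anti-His antibody; 0% = Mcl-1 plus Noxa peptide wells and 100% = peptide-only wells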
TLR4 MyD88 comp – blocks binding of human TLR4 to MyD88. AID 861. hit rate 0.18% among 200,000. HeLa CL3-4 TLR4/MyD88 BLA complementation, FRET ratio. inhibition, % at 8.4 µM. O00206+Q99836; in the data active = inhibition above about 25%;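 note: 0% = vehicle and 100% = reference inhibitor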
Mcl-1 Bim block – disrupts Bim peptide binding to human Mcl-1. Q07820. Bead-based flow cytometry, Bim peptide-Mcl-1 binding. inhibition, % at 10 µM. hit rate 0.1% among 190,000; in the data active = inhibition above about 40%;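 note: 0% = no compound tracer wells and 100% = peptide blocker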
NOD2-RIPK2 inh – inhibitors of human NOD2-RIPK2 interaction | O43353 | CHO BLA complementation NOD2-RIPK2, CCF4 ratio | inhibition, % at 4.98 µM | hit rate 0.38% among 360,000 | AID 624267; in the data active = inhibition above about 21%;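 note: 0% = vehicle only and 100% = reference blocker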
TLR9-MyD88 block – TLR9-MyD88 interaction inhibition; Q9NR96+Q99836; CHO BLA complementation TLR9-MyD88, CCF4 FRET ratio; inhibition, % at 4.98 µM; hit rate 0.21% among 340,000; AID 504734;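 active = inhibition above the mean over all tested compounds plus 3 SD, cut at about 21% in these data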;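 note: 0% = DMSO only wells and 100% = clavulanate BLA inhibitor control wells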
* marks the source's active call; other numbers are inactive results; . = no result shown.

SMILES | Mcl1-Bid inh | Mcl1 Noxa PPI | TLR4 MyD88 comp | Mcl-1 Bim block | NOD2-RIPK2 inh | TLR9-MyD88 block
COc1ccc(NC(=O)CNC(=O)C2CCCCC2)cc1OC | . | . | . | . | -5.7 | -4.7
CC(=O)Nc1ccc(Nc2ccc3c4c(cc(=O)n3C)-c3ccccc3C(=O)c24)cc1 | 1.2 | 56.5* | -5.1 | 8.0 | 2.7 | 10.6
N=C1/C(=C\c2ccc(-c3cccc(C(=O)O)c3)o2)C(=O)N=C2SC=C(c3ccccc3)N12 | 97.8* | 92.7* | . | . | 3.6 | -4.6
Cc1ccc(CNC(=O)COc2ccc(C)nc2[N+](=O)[O-])cc1 | 23.1 | 7.0 | -19.4 | -14.0 | -7.5 | 6.6
COc1ccc(/C=C2\SC(=O)N(CCC(=O)Nc3ccc(S(=O)(=O)Nc4nccs4)cc3)C2=O)cc1 | 22.7 | 93.2* | 0.6 | -2.0 | -7.1 | -3.5
CC1CC(C)CN(C(=O)CSc2ncnc3sccc23)C1 (stereo not drawn) | . | . | . | . | 5.3 | -2.5
Nc1ccc(NC(=O)c2ccccc2)c2c1C(=O)c1ccccc1C2=O | 53.5* | 65.6* | 11.0 | -1.0 | 7.1 | -3.3
O=C(OCc1ccc(F)cc1)c1ccc2c(c1)-c1ccccc1C2=O | -15.8 | 0.9 | -4.3 | -3.0 | -7.9 | 3.5
CNC(=O)c1c(Cl)cnn1-c1ccccc1 | -40.9 | -1.2 | -6.2 | 0.0 | -9.4 | .
CCCCCCn1cnc2c(c1=O)c1nc3ccccc3nc1n2/N=C/c1ccco1 | 57.7* | 38.9 | 4.1 | -1.0 | -0.9 | -0.3
O=C1N=C(N2CCN(c3ccccc3)CC2)S/C1=C/c1cccs1 | -67.1 | -1.8 | 15.1 | -4.0 | 0.8 | -20.2
Cc1ccnc(NC(c2ccncc2)c2c(C)[nH]c3ccccc23)c1 (stereo not drawn) | 51.0* | 35.5 | -1.6 | -4.0 | -7.1 | -1.9
O=C(O)CC1Sc2ccccc2NC1=O (stereo not drawn) | -22.1 | 11.1 | -6.6 | 3.0 | -1.8 | -10.4
CCOC(=O)/C=c1\s/c(=C\c2ccc(-c3ccccc3)cc2)c(=O)n1CC(=O)NCc1ccc2c(c1)OCO2 | -3.4 | 12.6 | -6.2 | -4.0 | 0.4 | -0.6
O=[N+]([O-])c1ccc(C=NNc2ccccc2)cc1 | . | . | . | . | 5.4 | 15.8
O=c1cc(CN2CCN(Cc3ccc(F)cc3)C(CCO)C2)[nH]c2ccccc12 (stereo not drawn) | . | . | . | . | 4.0 | -3.2
N=c1oc2cc(O)ccc2cc1C(=O)Nc1nc2ccccc2s1 | 72.5* | 100.1* | -87.2 | 0.0 | -41.0 | -66.4
CN(C(=O)CN1C(=O)S/C(=C\c2ccc(Cl)cc2)C1=O)C1CCS(=O)(=O)C1 (stereo not drawn) | . | . | . | . | -3.7 | 0.5
S=c1[nH]nc(-c2cccs2)n1/N=C/c1c(Cl)cccc1Cl | -9.9 | 55.9* | 3.9 | -7.0 | -9.0 | -23.0
CCC(=O)NC1=C(Cl)C(=O)C(NC(=O)CC)=C(Cl)C1=O | -183.9 | 92.2* | . | . | 23.0* | 11.0
O=C(COC(=O)Cn1cnc2ccccc21)Nc1cc2c(cc1Cl)C(=O)c1ccccc1C2=O | -0.1 | 53.9* | 6.0 | 0.0 | -0.9 | 0.0
NC(=O)C1CCN(C(=O)COCc2cc(-c3ccc4c(c3)OCO4)on2)CC1 | . | . | . | . | 4.8 | -0.2
O=C(COc1ccc2ccccc2c1)NNC(=O)c1ccc([N+](=O)[O-])cc1 | 12.4 | 82.4* | -1.3 | -3.0 | -3.1 | -2.8
O=C(CCN1C(=O)/C(=C/c2cccc(Br)c2)SC1=S)Nc1cccnc1 | -18.1 | 26.6 | -8.6 | -1.0 | -6.3 | 1.4
COc1ccc(-c2csc(NC(=S)NC(=O)/C=C/c3ccco3)n2)cc1OC | 69.7* | 52.1* | -7.3 | -6.0 | -4.4 | 7.5
SMILES | Mcl1-Bid inh | Mcl1 Noxa PPI | TLR4 MyD88 comp | Mcl-1 Bim block | NOD2-RIPK2 inh | TLR9-MyD88 block
CCC(C)(C)n1nnnc1C(c1ccc(O)c(OC)c1)N1CCN(c2nc3ccccc3s2)CC1 (stereo not drawn) | 12.7 | 67.5* | 10.5 | -2.0 | 1.3 | 0.1
CCOC(=O)N1CCC(NC(=O)c2cccc3c2C(=O)N(c2ccc(OC)cc2)C3)CC1 | -0.7 | 55.7* | -2.1 | 1.0 | 1.1 | -0.5
Nc1c(C(=O)NCC2CCCO2)sc2nc3c(c(-c4ccco4)c12)CC/C3=C\c1ccco1 (stereo not drawn) | 79.8* | 98.2* | 3.5 | 44.0* | -14.6 | -1.7
COC(=O)C1=C(O)/C(=C\c2ccc(CNC(=O)C(=O)Nc3ccc(C)c(C)c3)o2)N=C1C | 34.0 | 55.1* | -7.8 | 7.0 | -2.4 | -17.8
CC1C(=O)CCN(C(C)C)C1C (stereo not drawn) | 89.8* | 1.9 | 9.4 | 2.0 | 0.5 | -2.0
Cc1cc(Cl)ccc1-n1c(-c2cccnc2)n[nH]c1=S | -92.6 | 59.3* | . | . | -5.3 | -3.9
COc1cccc(C2=CC(c3ccc(C)cc3)n3ncnc3N2)c1 (stereo not drawn) | -29.1 | 6.9 | 15.4 | 0.0 | . | .
COc1ccccc1CCNC(=O)CNC(=O)c1ccc2ccccc2c1 | . | . | . | . | 0.6 | -2.3
Nc1ccccc1NC(=O)c1ccccc1 | -24.7 | 2.9 | 5.3 | -3.0 | 1.4 | 6.7
Cc1ccccc1C(=O)N/N=C/c1ccsc1C | -15.4 | -7.2 | -11.9 | -4.0 | -3.2 | 7.5
O=C(/C=C/c1ccccc1)c1ccc2c(c1)OCO2 | 4.2 | 8.8 | . | . | -8.5 | 5.7
CCc1nc2ccc(C(=O)NCc3ccccc3OC)cn2c1N(C)Cc1ccc(N(C)C)cc1 | . | . | . | . | 0.9 | .
CC(C)(C)NC(=O)C(c1ccccc1F)n1c(=O)c(-c2ccccc2)nc2ccccc21 (stereo not drawn) | . | . | . | . | 12.0 | .
O=C(NCc1cccnc1)c1cc2nc(-c3ccc4c(c3)OCO4)cc(C(F)(F)F)n2n1 | 82.8* | 46.7 | -0.9 | 3.0 | -2.6 | 10.1
CCOC(=O)c1c(C)c(C(=O)NCCOC)c(C)n1CC | -25.2 | 11.6 | 6.2 | -3.0 | -7.3 | 2.1
COc1ccc(/C=C(/C(=O)c2cccs2)N2C=CC=CC2=C(C#N)C#N)cc1 | 24.6 | 40.0 | -4.9 | 0.0 | 0.1 | 15.4
Cc1ccc(-c2cc(-c3ccc(F)cc3)nc(N)c2C#N)o1 | 37.6 | 49.2 | -6.8 | 0.0 | 4.4 | -5.4
CC(C)N1C(=O)/C(=C/c2nc3ccccc3c(=O)n2-c2ccccc2)c2ccccc21 | 77.9* | 54.9* | 0.3 | 0.0 | -8.4 | 3.0
C#CCOCCOCCOCCNc1nc(N2CCN(C(=O)CCCCCCCCCCNC(=O)[C@H]([C@@H](C)CC)n3cc(CCCCCN)nn3)CC2)nc(N2CCN(C(=O)CCCCCCCCCCNC(=O)[C@@H]([C@H](C)O)n3cc(C)nn3)CC2)n1 | . | . | . | . | 37.3* | 2.8
O=C(CN1C(=O)/C(=C/c2cccc(Br)c2)SC1=S)NC1=NCCS1 | 0.0 | 54.9* | -4.8 | -4.0 | -12.0 | -2.8
C=CCSc1nc2c(sc3nc(C)cc(C)c32)c(=O)[nH]1 | -4.6 | 56.7* | -6.9 | 1.0 | 1.8 | 9.0
C/C(=C\c1ccco1)C1C(C#N)=C(N)Oc2n[nH]c(-c3ccc(C)cc3)c21 (stereo not drawn) | -46.7 | 34.4 | 5.0 | 0.0 | 3.2 | -2.5
CC(=O)Nc1cccc(NC(=O)c2c(-c3c(Cl)cccc3Cl)noc2C)c1 | -1.9 | 67.2* | 5.7 | -3.0 | -0.3 | -4.3
CC(C)N(C(=O)[C@H]1CC(CC(=O)NCC23CC4CC(CC(C4)C2)C3)C(=O)N2CCc3c([nH]c4ccccc34)[C@]12C)C(C)C (stereo partly drawn) | . | . | . | . | 2.4 | -4.6
CN1CCN(C(=O)c2cc(Cl)ccc2NC(=O)c2ccc(Cl)cc2Cl)CC1 | . | . | . | . | -3.2 | -0.6
CC(=O)c1ccc(S(=O)(=O)Nc2ccc(-c3cn4c(n3)SCC4)cc2)cc1 | -29.9 | 64.8* | 0.6 | 2.0 | 2.5 | -1.1
C(=C\c1ccccn1)/c1cccnc1 | -61.3 | -11.3 | . | . | 3.7 | 0.3
Cc1ccc(/C=N/NC(=O)c2ccc3nc[nH]c3c2)o1 | -7.5 | 55.3* | . | . | -8.7 | -13.1

Bioassay records as filed in PubChem BioAssay.
